Data on twelve compounds can be found in PubChem BioAssay (EPA / NIEHS).

Values joined by “and” are separate entries in the source; they are usually repeats but may differ in a detail not shown here. Equal values may be shown once. Inconclusive results are not listed. The source holds several records for some structures; these can differ, active in one and inactive in another. Active and inactive are the calls of the source. How the source made its calls, unless noted: active means hit-call score of the fitted dose curve at least 0.9, where 1 is the maximum; inconclusive means response in the unintended direction; inactive means score below 0.9.

A short description of test [1]: STM_H9_OrnCyssISnorm_ratio: Stemina devTOX quickPredict H9 human embryonic stem cell (hESC)-based Assay for Ornithine (ORN):Cystine (CYSS) Ratio (AID 2283714). The procedure, abridged: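 UPLC-HRMS of spent media: ORN/CYSS ratio of internal-standard-normalized percentages, DMSO (0.1%) baseline. Pluripotent H9 hESCs, 72h exposure, daily re-dosing with fresh media; last 24h media collected.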

Test [2] can be described thus: Tanguay_ZF_120hpf_TR_legacy: (Legacy) Oregon State University Tanguay Lab 120 Hour Post-fertilization zebrafish Assay for Touch Response (AID 2283667). The procedure, abridged: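 Binary touch-response call at 120 hpf, analysed as gain of signal versus DMSO baseline. Wild-type 5D larvae, static exposure at 28C, 0.64% DMSO final; 5uM trimethyltin chloride as positive control.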

The nature of test [3]: CCTE_Padilla_ZF_144hpf_TERATOSCORE: (Legacy) CCTE's 144 Hour Post-fertilization zebrafish Assay Teratoscore, Padilla Lab (AID 2283679; active means hit-call score of the fitted dose curve at least 0.9, where 1 is the maximum; inactive means score below 0.9;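 further: zebrafish embryos with chorions exposed by immersion from 6-8 hpf to 5 dpf with daily renewal; teratogenicity score from eye scoring of death hatching and malformations at 144 hpf; higher score means more developmental defects relative to DMSO baseline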). The procedure, abridged:
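Larvae scored by eye at 144 hpf for death, hatching and malformations after a day in clean Hanks'. Before that, daily-renewed exposure at 80 uM (0.4% DMSO, 26C) from roughly 6-8 hpf through 5 dpf, 4 embryos per chemical.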

A short description of test [4]: STM_H9_OrnithineISnorm_perc: Stemina devTOX quickPredict H9 human embryonic stem cell (hESC)-based Assay for Ornithine (ORN) Metabolite Biomarker, Normalized (AID 2283712; active means hit-call score of the fitted dose curve at least 0.9, where 1 is the maximum; inactive means score below 0.9;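 further: ornithine released into spent medium during last day measured by mass spectrometry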). The procedure, abridged: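 Ornithine secreted by H9 hESCs after 72h compound treatment (daily media/compound renewal) was quantified in final-day media by UPLC-HRMS. Values are isotope-standard-normalized, expressed relative to 0.1% DMSO, fitted in positive direction.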

Test [5] is described as follows: STM_H9_CystineISnorm_perc: Stemina devTOX quickPredict H9 human embryonic stem cell (hESC)-based Assay for Cystine (CYSS) Metabolite Biomarker, Normalized (AID 2283713; active means hit-call score of the fitted dose curve at least 0.9, where 1 is the maximum; inactive means score below 0.9). The procedure, abridged: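 Cells are held undifferentiated and treated for 72h, receiving fresh medium with compound every 24h. Cystine secreted during the final day is quantified by UPLC-HRMS against a labeled spike-in, then expressed relative to the DMSO vehicle median.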

Test [6] can be described thus: ArunA_CellTiter_hNC: Viability Assessment in the ArunA Biomedical's Oris Neural Crest (hNC) Cell Migration Assay (AID 2283752). The procedure, abridged: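 Seed 60,000 hNC cells per well onto Matrigel in basal growth medium containing LIF and bFGF. Incubate 16 h at 37C. Replace with test medium containing chemical for 72 h, then assess viability by CellTiter Aqueous One.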

A short description of test [7]: ArunA_CellTiter_hNP: Viability Assessment in the ArunA Biomedical's Oris Neural Crest (hNC) Cell Migration Assay (AID 2283753). As for the experimental part:
ArunA_CellTiter_hNP is a cell-based, single-readout assay that uses human H9-derived neuroprogenitor stem cells (hNP1).Measurements were taken 72 hours after chemical dosing in a 96-well plate.ArunA_CellTiter_hNP is an assay component measured from the ArunA_CellTiter_hNP assay. It is designed to make measurements of viability, a form of viability reporter, as detected with fluorescence intensity signals by HCS Fluorescent Imaging technology. Data from the assay component ArunA_CellTiter_hNP was analyzed at the endpoint, ArunA_CellTiter_hNP, in the positive analysis fitting direction relative to DMSO as the negative control and baseline of activity. […]
To assess the hNP and hNC migration and cell titer endpoints, 60,000 cells per well were plated onto Matrigel in basal growth medium with LIF and bFGF in a 96-well plate format. […] Cell viability in the detection zone was quantitated using a Flexstation3 microplate reader (ex494 nm/em 517 nm). Corresponding cell titer endpoints were assessed for the hNP and hNC cells using the Promega CellTiter Aqueous One Solution Cell Proliferation Assay (Cat no. G3581; CellTiter 96). Finally, to gain insight into the mechanisms by which cells migrate into the detection zone, Ki-67 expression was quantified for 10 additional chemicals in the hNP and hNC systems. […]

Test [8] in a line: ArunA_Migration_hNP: ArunA Biomedical's Oris Neuroprogenitor (hNP) Cell Migration Assay (AID 2283754). The procedure, abridged:
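Readout is calcein-AM fluorescence (ex494/em517) of cells migrating into the detection zone, relative to DMSO. hNP1 cells (H9-derived) grown on Matrigel behind stoppers 16 h, then stoppers pulled and chemical applied 72 h; cytochalasin D as control.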

Test [9] in a line: ArunA_Migration_hNC: ArunA Biomedical's Oris Neural Crest (hNC) Cell Migration Assay (AID 2283755). The procedure, abridged:
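Calcein-AM fluorescence (ex494 nm/em 517 nm) in the stopper-defined detection zone quantifies migration of hNC cells after 72 h chemical exposure; 60,000 cells/well plated on Matrigel with LIF and bFGF, 16 h pre-incubation. DMSO baseline.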

Consider `C=Cc1ccc(O)c(OC)c1`, for which the AC50 (usually the midpoint of the concentration-response curve, whichever way the signal moves) in [1] was 81000 nM (active).

Regarding `N=C(N)c1ccc(OCCCCCOc2ccc(C(=N)N)cc2)cc1`, in [2], the result was inactive. Moreover, the AC50 in test [3] was 41.4 µM (active).

Take `CC(C)c1c(C(=O)Nc2ccccc2)c(-c2ccccc2)c(-c2ccc(F)cc2)n1CC[C@@H](O)C[C@@H](O)CC(=O)O`: the half-maximal activity concentration (AC50) in test [3] is 2.65 µM (active) and 3.07 µM (active).

As to `CC(=O)Nc1ccc(O)cc1`, in test [2], the result was inactive.

With `CCCCC(CC)C(=O)O` (configuration not stated), the compound was called inactive in test [2], in test [5] and in test [1]. Further, in [4], the AC50 was 134 nM (active).

As to `O=C(CCCN1CCC(O)(c2ccc(Cl)cc2)CC1)c1ccc(F)cc1`, the compound was called inactive in [2], in test [4], in test [5], in [1], in test [6] and in test [9]. The AC50 in test [3] is 0.664 µM (active); in test [7], 12400 nM (active); in test [8] it was 50 µM (active) and 61.7 nM (active); in [9], 5340 nM (active).

Regarding `CN(Cc1cnc2nc(N)nc(N)c2n1)c1ccc(C(=O)N[C@@H](CCC(=O)O)C(=O)O)cc1`, in test [2], the compound was called inactive. The AC50 was 77.3 nM (active) in test [4], 87.3 nM (active) in test [5] and 86.3 nM (active) in test [1].

`Oc1c(Cl)cc(Cl)cc1Sc1cc(Cl)cc(Cl)c1O`: the result in [1] was inactive.

Regarding `O=C1NS(=O)(=O)c2ccccc21`, the outcome in [2], in test [5] and in test [1] was inactive. Moreover, the half-maximal activity concentration (AC50) in [4] is 113 nM (active).

As for `Cn1sccc1=O`, in [1], the AC50 was 10800 nM (active).

In the case of `Cc1[nH]nc2c1N=C(c1ccccc1Cl)c1cc([N+](=O)[O-])ccc1N2`, in test [2], the outcome was inactive. For the same compound, the AC50 is 1.32 µM (active) in test [3], 2080 nM (active) in [4], 1620 nM (active) in test [5] and 1850 nM (active) in test [1].

Consider `OCC(CO)(CBr)CBr`, for which the compound was called inactive in test [2], in test [4], in test [5], in [1], in test [6] and in test [7]. Besides, the result in [8] and in test [9] was inactive.
